As usually defined, the inhibition is the change of the read-out against control, counted positive when it falls. Broadly, the remaining activity is the signal under treatment as a percentage of the control signal. A word on the viability: it is a read-out of living cells in per cent, often relative to untreated cells. As a reminder, the AC50 is the concentration giving half of the maximal activity seen. A word on the IC50: it is the midpoint of a concentration-inhibition curve.

Several values for one entry are separate records, joined by “and”; a condition that tells them apart may be missing. Identical values can stand only once. Results filed as inconclusive are left out. Activity calls are given as the source filed them. Unless noted, the rule behind the calls is not given here.

Test [1] in a line: compounds altering circadian rhythm period length – cell-based, LOPAC library, luminescence reporter (AID 2774).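 Note: values are relative to mean of DMSO wells on each plate.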 Conditions: circadian reporter cells, at 7 µM, actives lie on both sides.
Test [2] has as its system Hepatitis C virus NS3 helicase. As to the kind of experiment: blockers of NS3h binding to ssDNA – biochemical, fluorescence polarization, LOPAC1280 library, primary screen (AID 687035; in the data active = inhibition above about 37%). Conditions: Purified HCV NS3 helicase, Cy5-dT15 ssDNA binding fluorescence polarization; stronger effect = higher value; concentration not given here.
Test [3] is described as follows: compounds altering Cy5-DNA-NS3h complex signal – biochemical, LOPAC1280, artefact control for HCV NS3 helicase inhibitor project (AID 687037). Conditions: Cy5-DNA-NS3h complex fluorescence interference counterscreen. Background: Counterscreens check selectivity or assay interference.
Test [4] deals with Aerobactin synthetase IucA (Klebsiella pneumoniae, hypervirulent). Kind of test: biochemical IucA inhibition screen of LOPAC library by absorbance (AID 1346212).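 Note: 100% = no compound wells and 0% = no enzyme wells.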 Conditions: IucA enzyme assay, absorbance (OD) readout; stronger effect = lower value;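 tested at 8 µM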.
A short description of test [5]: viability loss with induced miR-34 in A549 – imaging, A549 dox-inducible miR-34, nuclei and caspase counts, primary screen (AID 1347080;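 active = compounds whose cell count with miR-34 switched on is under 0.7 times the count with it off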). Conditions: A549 miR-34 inducible, Hoechst nuclei count, 48 h.
The nature of test [6]: blockers of cellular phospholipid synthesis – cell-based, LOPAC library, screen 4, primary screen (AID 1347384). Conditions: animal cells, phospholipid biosynthesis inhibition screen; at 10 µM.
A short description of test [7]: galactose survival enhancers in mitochondrial complex I cybrids – cell-based, galactose medium, ATP luminescence, primary screen (AID 1645843;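 active = z-score of at least 1.8 in each of two replicates, scored against plate mean and spread of sample wells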;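 note: positive z means more ATP and so rescue of galactose-driven cybrid death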). Conditions: complex I mutant cybrid cells, 72 h, stronger effect = higher value.
A short description of test [8]: P. berghei load reduction in hepatocytes – cell-based, HepG2, luciferase luminescence, HepG2 viability, primary screen (AID 624349; in the data active = parasite load remaining mostly below about 12%, no sharp cut-off; inactive = mostly above about 10%;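 note: 100% = mean of DMSO negative control wells on the same plate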). Conditions: P. berghei liver stage in HepG2, luciferase luminescence, concentration not given here; parasite load remaining: stronger effect = lower value; viability: measured here: HepG2 viability without parasites.
The nature of test [9]: viability loss in pontine glioma line – cell-based, SU-DIPG-XIII, MIPE4.0, CellTiter-Glo, qHTS, dose response (AID 1347061; cut-off not given, nearly all actives have AC50 up to about 37 µM;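 note: cells exposed to compound for 48 hours before readout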). Conditions: CellTiter-Glo ATP luminescence. In general terms: ATP-based viability assays read luminescence as a measure of living cells.
The nature of test [10]: viability loss in pontine glioma line – cell-based, JHH-DIPG-1, MIPE4.0, CellTiter-Glo, qHTS, dose response (AID 1347062; cut-off not given, nearly all actives have AC50 up to about 27 µM;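 note: cells exposed to compound for two days before readout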). The note with it: JHH-DIPG-1 viability, CellTiter-Glo ATP luminescence.
Test [11] can be described thus: viability loss in pontine glioma line – cell-based, SU-DIPG-IV, MIPE4.0, CellTiter-Glo, qHTS, dose response (AID 1347063; cut-off not given, nearly all actives have AC50 up to about 30 µM;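 note: compound exposure lasted 48 hours before the viability readout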). The note with it: CellTiter-Glo ATP luminescence.
Test [12] in a line: viability loss in pontine glioma line – cell-based, SU-DIPG-XIII, MIPE5.0, CellTiter-Glo, qHTS, dose response (AID 1347064; cut-off not given, nearly all actives have AC50 up to about 23 µM;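 note: cells exposed to compound for 48 hours before the viability read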). Conditions: CellTiter-Glo ATP luminescence.
Test [13] is described as follows: growth inhibition of DIPG cells – cell-based, MIPE4.0 library, CellTiter-Glo luminescence, qHTS (AID 1347066; cut-off not given, nearly all actives have AC50 up to about 30 µM;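 note: cells exposed to compound for 48 hours before readout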). The note with it: SU-DIPG-VI viability, CellTiter-Glo ATP luminescence.
Test [14] can be described thus: JHH-DIPG-1 glioma cell viability, MIPE5.0 library, CellTiter-Glo luminescence, qHTS (AID 1347067; cut-off not given, nearly all actives have AC50 up to about 26 µM;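 note: cells exposed to compound for 48 hours before readout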). Conditions: JHH-DIPG-1 glioma viability, CellTiter-Glo ATP luminescence.
A short description of test [15]: chitosan synthesis blockers in C. neoformans – flow cytometry, Cibacron Brilliant Red staining (AID 1347148).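 Note: compound exposure lasted three days at 37 degrees C.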 Conditions: Cryptococcus neoformans chitosan, stronger effect = lower value; at 10 µM unless noted. On the technique in general: Flow cytometry measures light scatter and fluorescence of single cells or particles in a stream.
Test [16] in a line: viability loss in pontine glioma line – cell-based, SU-DIPG-XVII, MIPE5.0, CellTiter-Glo, qHTS, dose response (AID 1347060; cut-off not given, nearly all actives have AC50 up to about 26 µM;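 note: cells exposed to compound for 48 hours before viability readout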). Conditions: CellTiter-Glo ATP luminescence.
A short description of test [17]: viability loss in pontine glioma line – cell-based, SU-DIPG-XXV, MIPE5.0, CellTiter-Glo, qHTS, dose response (AID 1347065; cut-off not given, nearly all actives have AC50 up to about 26 µM;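 note: cells exposed to compound for 48 hours before ATP readout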). The note with it: CellTiter-Glo ATP luminescence.
Test [18] in a line: growth inhibition of DIPG cells – cell-based, MIPE5.0 library, qHTS (AID 1347068; cut-off not given, nearly all actives have IC50 up to about 30 µM;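 note: cells exposed to compound for 48 hours before viability readout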). The note with it: SU-DIPG-XXV viability.
The mark [19] stands for this setting: measured here: relative caspase fold change +Dox/-Dox.
Setting [20] is: measured here: total cells with miR-34 induction, stronger effect = lower value.
[21] abbreviates: measured here: total cells without miR-34 induction.

Regarding `Clc1cnc(Oc2ccc(Oc3ncc(Cl)cc3Cl)cc2)c(Cl)c1`, in test [1], the period change is 0 h (inactive). The inhibition in [2] was -3% (inactive). In addition, the fluorescence ratio (interference) in test [3] was 1 (inactive). In addition, in test [4], the remaining activity was 94.8% (inactive). Moreover, the figures for the fold change in [5] (stronger effect = lower value) and in test [5] (setting [19]) were 0.984 (inactive) and 1.88, respectively. For the same compound, the cell count in [5] (setting [20]) was found to be 9890; in test [5] (setting [21]), 10000. Moreover, the call in test [6] was inactive. In [7], the z-score is 1.21 (inactive).
On to `CCCN1CC[C@@H]2c3cc(O)ccc3CC[C@@H]21`, for which the period change in [1] is -0.045 h (inactive). Also, in test [2], the inhibition is -4% (inactive). In addition, the fluorescence ratio (interference) in [3] was 0.9 (inactive). Moreover, the remaining activity in test [4] was 105% (inactive). Also, the values for the fold change in test [5] (stronger effect = lower value) and in [5] (setting [19]) were 1.1 (inactive) and 0.654, respectively. Also, the cell count came out at 11000 in [5] (setting [20]) and 10000 in [5] (setting [21]). The compound was called inactive in [6]. Further, in [7], the z-score is 0.605 (inactive).
For the compound `COc1ccc2c(c[n+](C)c3c4cc5c(cc4ccc23)OCO5)c1OC`, the period change in [1] is 0.045 h (inactive). Moreover, the parasite load remaining in test [8] was 41.8% (inactive). Moreover, the viability in test [8] worked out at 157%. The inhibition in test [2] was -3% (inactive). Besides, the fluorescence ratio (interference) in [3] was 0.9 (inactive). Also, the remaining activity in test [4] was 110% (inactive). In addition, the half-maximal activity concentration (AC50) in test [9] was 26400 nM (active); in test [10] it was 4180 nM (active); in test [11], 5260 nM (active); in test [12], 4170 nM (active); in test [13], 8330 nM (active); in test [14], 5900 nM (active). Besides, the fold change was 1.19 (inactive) and 0.771 (inactive) in [5] (stronger effect = lower value); 0.571 and 1.14 in test [5] (setting [19]). Moreover, the cell count in test [5] (setting [20]) was 525 and 1050; in test [5] (setting [21]) it was 442 and 1360. The fold fluorescence in test [15] was 7.04 [at 143.5 µM] (inactive). In addition, in [6], the compound was called inactive. Moreover, the z-score in [7] was -1.52 (inactive).
Regarding `CP(=O)(O)C1=CCNCC1`, the period change in [1] is 0.005 h (inactive). Moreover, the inhibition in test [2] is -5% (inactive). In addition, the fluorescence ratio (interference) in test [3] was 1 (inactive). Moreover, the remaining activity in test [4] is 95.4% (inactive). For the same compound, the fold change is 0.981 (inactive) in [5] (stronger effect = lower value) and 1.49 in [5] (setting [19]). Besides, the cell count came to 9760 in test [5] (setting [20]) and 9940 in test [5] (setting [21]). The outcome in [6] was inactive. In addition, the z-score in [7] is 0.2 (inactive).
Turning to `C/C=C(/C)C(=O)O[C@H]1C(C)=C2[C@H]([C@@H]1OC(=O)CCCCCCC)[C@@](C)(OC(C)=O)C[C@H](OC(=O)CCC)[C@@]1(O)[C@H]2OC(=O)[C@@]1(C)O`, in test [1], the period change is 9.62 h (inactive). Besides, the inhibition in [2] was -3% (inactive). Also, the fluorescence ratio (interference) in [3] was 1 (inactive). Moreover, the remaining activity in test [4] was 86.6% (inactive). The half-maximal activity concentration (AC50) is 52.5 nM (active) in test [16]; 590 nM (active) in [9]; 46.9 nM (active) in test [10]; 7.43 nM (active) in test [11]; 295 nM (active) in test [12]; 23.5 nM (active) in test [17]. The concentration at half-maximal activity (AC50) in test [13] is 105 nM (active). Further, the IC50 in [18] was 1320 nM (active). Also, the fold change in [5] (stronger effect = lower value) is 1.93 (inactive) and 1.56 (inactive); in test [5] (setting [19]), 0.132 and 0.916. The cell count was 662 and 522 in [5] (setting [20]); 343 and 336 in [5] (setting [21]). Moreover, the fold fluorescence in test [15] was 5.31 [at 76.8 µM] (inactive). In addition, the outcome in test [6] was inactive. In test [7], the z-score is -1.38 (inactive).

Source of the values: PubChem BioAssay.
